# Source: PubChem BioAssay (National Center for Advancing Translational Sciences (NCATS))
# Most compounds without a hit are left out; they make up all but 7.5% or so of the library.
# FLuc modulator = qHTS profiling assay for firefly luciferase inhibitor/activator using purifed enzyme and Km concentrations of substrates (counterscreen for miR-21 project); Luciferin 4-monooxygenase (Photinus pyralis), P08659; actives 6.9% (n = 360,000); Potency, µM (series often up to 57.5 µM), for the others: at the top dose activity change, negative = inhibition, most hits filed as inhibitors; purified FLuc, Km substrates, luminescence inhibition;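 also: plate controls were vehicle for no effect and reference inhibitor for full effect; nearly all actives have a fitted effect of over 55% in size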
# Target sequence (P08659 whole entry, looked up): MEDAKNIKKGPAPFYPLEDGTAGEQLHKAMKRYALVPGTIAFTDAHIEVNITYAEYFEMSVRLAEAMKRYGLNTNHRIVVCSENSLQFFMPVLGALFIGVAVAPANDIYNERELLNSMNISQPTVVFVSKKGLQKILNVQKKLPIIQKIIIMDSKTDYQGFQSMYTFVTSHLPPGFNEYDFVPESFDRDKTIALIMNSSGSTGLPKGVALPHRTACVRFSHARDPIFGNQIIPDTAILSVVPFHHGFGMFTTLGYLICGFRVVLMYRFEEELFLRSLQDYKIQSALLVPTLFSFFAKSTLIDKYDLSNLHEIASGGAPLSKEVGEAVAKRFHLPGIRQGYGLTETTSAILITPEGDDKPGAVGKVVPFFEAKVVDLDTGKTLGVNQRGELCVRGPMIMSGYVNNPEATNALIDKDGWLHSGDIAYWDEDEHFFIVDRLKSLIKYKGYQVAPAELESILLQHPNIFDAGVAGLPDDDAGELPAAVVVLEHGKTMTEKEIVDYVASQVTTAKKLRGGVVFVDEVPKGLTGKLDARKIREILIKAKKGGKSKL
#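 Purified P. pyralis luciferase (10nM final) with 10uM D-luciferin and 10uM ATP (Km levels) in 50mM Tris acetate pH 7.5, 10mM Mg acetate, 0.01% Tween-20, 0.05% BSA; qHTS 6-point titration, ~60 µM downward; luminescence read.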
# NPC1 promoter act = qHTS Assay for NPC1 Promoter Activators; Huh7 NPC1 promoter luciferase reporter, 24 h; Potency, µM (highest dose often 9.22 µM), without a hit: top-dose activation, usual class: activators; actives 2.4% (n = 320,000); also: % of control where 0% means no effect; nearly all actives have a fitted effect of over 60% in size
#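 Stable NPC1-promoter luciferase Huh7 line; cpd (DMSO) 24 h, 37 °C, 5% CO2; Amplite luciferase reagent 10 min RT; luminescence readout. qHTS format.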
# Rab9 prom act = qHTS Assay for Rab9 Promoter Activators; AID 485297, 2010; Huh7 Rab9 promoter-luciferase reporter, luminescence, 24 h; actives 2.8% (n = 320,000); Potency, µM (top dose mostly 9.22 µM), for inactives: at the top dose activation, negative = inhibition, actives largely listed as activators; also: % of control where 0% means no effect; nearly all actives have a fitted effect of over 60% in size
#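 Steps: seed 1500 Huh7 Rab9-luc cells per well, rest 2 h at 37 °C; add compound in DMSO; incubate 24 h; add luciferase reagent, 10 min ambient; read luminescence.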
# KinaseGlo FLuc = Counterscreen for Luciferase (Kinase-Glo TM) Inhibition. Luciferin 4-monooxygenase (Photuris pensylvanica), Q27757. Kinase-Glo luciferase, ATP luminescence, 8 min. Potency, µM (highest dose often 38.3 µM), for the others: at the highest dose activity change, negative = inhibition, hits mostly inhibitors. actives 0.28% (n = 200,000); also: % is scaled to controls: 0 for no effect and ±100 for the full control effect; nearly all actives have a fitted effect of over 60% in size
#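 Recombinant Kinase-Glo luciferase, 10 uM ATP (linear range), luciferin; imidazole pH 7.2 / KCl / MgCl2 / Tween / BSA buffer; 8 min RT; luminescence.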
# SMN2 splice up = qHTS Assay for Enhancers of SMN2 Splice Variant Expression | AID 1458, 2008 | HEK293 SMN2-luciferase splicing reporter, luminescence, 30-36 h | actives 2.8% (n = 210,000) | Potency, µM (series often up to 46.1 µM), inactives show at the highest dose activity change, positive = activation, hits mostly activators; also: % of control where 0% means no effect; nearly all actives have a fitted effect of over 55% in size
#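 HEK293 cells carry an SMN2 […]–luciferase reporter in which exon 7 inclusion puts luciferase in frame. Cells were plated 10-12 h before compound addition, then incubated 30-36 h at 37C. ONE-Glo luminescence was read; sodium butyrate at 4.5 mM final served as control.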
# ELG1 genotox = qHTS screen for small molecules that induce genotoxicity in human embryonic kidney (HEK293T) cells expressing luciferase-tagged ELG1; actives 1.3% (n = 330,000); HEK293T ELG1-luciferase reporter, luminescence, 16 h; Potency, µM (highest dose often 46 µM), inactives show at the highest dose activity change, positive = activation, most hits filed as activators; AID 504466, 2011; also: % of control where 0% means no effect; nearly all actives have a fitted effect of over 60% in size
#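 Quantitative HTS format in 1536-well plates. HEK293T ELG1-luciferase reporter cells receive test compound and are incubated 16 hr at 37 °C, 5% CO2; ONE-Glo added, 30 min room temperature, then luminescence read.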
# Numbers without * were called inactive; ? = inconclusive; nt = no result given; [ ] = remark or other dose. Calls follow the shape of the dose curve; as a rule, active = well fitted curve in the direction sought with a large enough effect; inconclusive = small, poorly fitted or top-dose-only effect, or another doubt; inactive = no such curve, though single readings can be large; an effect the other way counts as inactive or inconclusive. Potency is read from the fitted curve at half-maximal effect.
SMILES,FLuc modulator,NPC1 promoter act,Rab9 prom act,KinaseGlo FLuc,SMN2 splice up,ELG1 genotox
COc1ccc(/C(N)=N/OC(=O)Cc2cccs2)cc1,12µM*,?,3.16µM*,0.3%,?,?
CCOC(=O)CSc1nc2ccccc2c(=O)n1NC(=O)c1ccccc1,?,?,3.55µM*,-2.3%,15.8µM*,?
O=C(/C=C/c1ccc(Cl)cc1Cl)NCc1ccncc1,?,3.5%,3.1%,1.4%,-19.7%,0.0%
CCS(=O)(=O)C1=NN2C(=N)/C(=C\c3ccc(OC(=O)c4ccco4)c(Br)c3)C(=O)N=C2S1,15.1µM*,-3.8%,-2.4%,nt,nt,2.4%[9.26 µM]
COc1ccc(-n2nc(C(=O)NCC(=O)N3CCCCC3)c3ccccc3c2=O)cc1,3.01µM*,3.7%,10.9%,nt,nt,1.0%
Cc1cc(-c2ccc(S(=O)(=O)NCc3ccccc3Cl)s2)on1,-12.6%,nt,nt,nt,nt,nt
Cc1cc(Nc2cccc(C(=O)O)c2)n2nc(C)nc2n1,-4.7%,nt,nt,nt,4.6%,nt
C=CCn1c(C)nnc1SCC(=O)Nc1nccs1,4.2%,?,0.0891µM*,nt,nt,1.1%
CCOC(=O)/C=c1\s/c(=C\c2sccc2C)c(=O)n1CC(=O)NCc1ccc(C)cc1,-1.0%,-20.7%,-24.3%,0.8%,-22.4%,7.9%
O=C(COC(=O)c1cccc(S(=O)(=O)NCc2ccccc2)c1)NC1CC1,nt,nt,nt,nt,nt,-0.7%
COc1ccc([C@@H]2[C@@H](O)[C@H](O)[C@@H](C)N2C)cc1OC,nt,nt,nt,-0.5%,9.1%,nt
O=C(Oc1ccc(-c2ccccc2)cc1)N1CCOCC1,21.3µM*,2.82µM*,2µM*,1.0%,?,?
CC(=O)Oc1ccc(-c2cccc(C(=O)O)c2)cc1,3.79µM*,11.6%,-1.2%,-3.2%,-6.8%,?
CCCCn1nnc(NC(=O)c2cc3ccccc3o2)n1,?,3.16µM*,1.58µM*,-0.2%,?,6.51µM*
COc1ccc(-c2nsc(SCC(=O)NCC3CCCO3)n2)cc1 (stereo unspecified),15.1µM*,11.2%,?,0.0%,-24.2%,9.1%
O=C(Nc1ccc2c(c1)OCO2)c1cc2nc(C3CC3)cc(C(F)(F)F)n2n1,-16.3%,15.5%,16.9%,-2.2%,-16.8%,6.5%
CCN(Cc1ccccc1)C(=O)c1cnn(-c2ccc(F)cc2)c1-n1cccc1,-1.9%,nt,nt,nt,nt,nt
N#C/C(=N\O)c1nc2ccccc2[nH]1,?,1.8%,0.0%,-1.6%,-21.0%,1.2%
O=C(COC(=O)c1c2c(nc3ccccc13)CCN(Cc1ccccc1)C2)Nc1c(F)cccc1F,?,-3.8%,-6.6%,1.8%,-23.1%,-7.4%
CCOC(=O)Cc1csc(NC(=O)/C=C/c2ccco2)n1,10.7µM*,16.2%,28.1%,nt,nt,-4.1%
CCOc1ccc(OCc2ccc(C(=O)N3CCCC(C)C3)cc2)cc1 (stereo unspecified),13.5µM*,3.98µM*,2µM*,-3.1%,10µM*,?
COc1ccc2sc(NC(C)=O)nc2c1,16.9µM*,2.51µM*,?,-16.9%,17.8µM*,9.2µM*
Cc1cc(C(=O)CN2C(=O)c3cccc(N)c3C2=O)c(C)n1Cc1cccs1,1.07µM*,1.26µM*,1.12µM*,-2.4%,8.91µM*,2.91µM*
O=C(c1ccco1)N1CCN(c2ccc(F)cc2)CC1,-3.4%,1.5%,25.8%,-3.6%,22.6%,8.2%
COc1cccc(/C=N/NC(=O)C(C)Cn2cnc3ccccc32)c1 (stereo unspecified),15.1µM*,-3.4%,-4.7%,nt,nt,-7.4%
SMILES,FLuc modulator,NPC1 promoter act,Rab9 prom act,KinaseGlo FLuc,SMN2 splice up,ELG1 genotox
Clc1c2c(nc3ccccc13)CCC2,?,-7.5%,2.1%,nt,nt,-1.4%
Cc1oc(C(=O)O)cc1COc1ccc2c3c(c(=O)oc2c1)CCC3,?,12.2%,3.8%,0.1%,-0.6%,?
O=C(COC(=O)c1ccco1)Nc1ccc(Br)cc1,9.53µM*,1.7%,2.9%,9.5%,-4.8%,-1.2%
O=[N+]([O-])c1cc(C2Nc3cccc4cccc(c34)N2)ccc1Cl,2.5%,?,28.5%,-0.4%,-0.8%,3.1%
CCc1c(CN2CCN(c3ccccc3F)CC2)csc1C,-2.3%,nt,nt,nt,nt,nt
O=C(O)c1cc(N2CCOCC2)nc2ccccc12,-4.9%,1.4%,0.2%,nt,nt,0.7%
O=C(c1cccc(Cl)c1)N1CCN(c2ncnc3c2cnn3-c2ccccc2)CC1,-15.1%,-4.7%,-17.3%,-0.7%,-37.0%,-7.0%
CCN(CC)S(=O)(=O)c1cccc(C(=O)OCC(=O)c2ccc3c(c2)OCCO3)c1,0.536µM*,-2.0%,1.4%,-2.6%,-38.1%,-1.2%
CSc1ccccc1-c1nc(-c2ccncc2)no1,?,3.55µM*,?,nt,nt,?
CN(C)c1ccc(/C=N/NC(=O)CSc2ccccn2)cc1,12µM*,27.0%,?,nt,nt,?
COc1ccc(S(=O)(=O)N(CCc2ccccc2)CC(=O)NCc2ccc(C)cc2)cc1,-15.0%,nt,nt,nt,0.1%,nt
Oc1ccc2ccccc2c1/C=N/Nc1ccccc1,6.01µM*,0.0%,-0.1%,-0.2%,?,?
Cc1nn(-c2ccccc2)c2sc(C(=O)Nc3cccc(Br)c3)cc12,-3.1%,nt,nt,nt,-19.7%,nt
NC(=O)C1CCCN(C(=S)Nc2ccccc2)C1 (stereo unspecified),0.1%,-2.6%,1.7%,0.5%,-20.7%,0.0%
Cc1cc(NS(=O)(=O)c2ccc(NC(=O)/C=C/c3ccc(Br)cc3)cc2)no1,19µM*,-5.9%,-1.6%,nt,nt,5.1%
O=C(Nc1ccccc1)ON=C1CCCC1,23.9µM*,26.2%,?,-18.9%,20µM*,?
O=C(Nc1cc(-c2nc3ccccc3s2)ccc1Cl)c1ccc2c(c1)OCO2,10.7µM*,-0.7%,1.0%,-3.2%,8.1%,6.5%
CS(=O)(=O)c1cccc(C(=O)OCC(=O)c2ccc3c(c2)OCCO3)c1,1.69µM*,-0.3%,10.4%,nt,nt,4.3%
COc1cccc(-c2nc3ccccc3s2)c1O,0.338µM*,?,?,-11.6%,7.08µM*,1.46µM*
Cc1ccc(C#N)cc1,nt,nt,nt,nt,4.5%,nt
O=C(COc1ccc(F)cc1)c1c(O)cc(O)cc1O,8.49µM*,?,?,nt,nt,?
COc1ccccc1-c1nnc(C2CCN(S(=O)(=O)c3ccccc3)CC2)o1,4.3%,nt,nt,nt,1.9%,nt
CCOC(=O)c1ccc(NC(=O)CN(c2ccc(C)cc2)S(=O)(=O)c2ccc(OC)cc2)cc1,3.9%,nt,nt,nt,-7.8%,nt
